Among the data in PubChem BioAssay (EPA / NIEHS) are outcome and AC50 values, retold here.

Several values for one entry are separate records, joined by “and”; a condition that tells them apart may be missing. Equal entries are not always repeated. Records with an inconclusive call do not appear. The source holds several records for some structures; these can differ, active in one and inactive in another. Activity calls are given as the source filed them. The calls were made as follows, unless noted: active = hit-call score of the fitted dose curve at least 0.9, where 1 is the maximum; inactive = score below 0.9.

Assay [1] is described as follows: BSK_3C_VCAM1: BioMAP Diversity Plus: 3C Assay for Vascular cell adhesion molecule 1 (VCAM1) Biomarker Activity (AID 2282999). The conditions noted are these: BioMAP 3C HUVEC, VCAM1 ELISA, cytokine-stimulated; actives raise or lower the signal. The method, boiled down: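 Human umbilical vein endothelial cells were dosed with compound for 24 h, after which cell-surface VCAM-1 was quantified by ELISA. Bidirectional curve fitting used DMSO as negative control and activity baseline.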
(ELISA stands for enzyme-linked immunosorbent assay.)

A short description of assay [2]: BSK_4H_Eotaxin3: BioMAP Diversity Plus: 4H Assay for Eotaxin 3 Biomarker Activity (AID 2283000).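 As to outcome: CCL26 protein level quantified by ELISA in parallel with SRB cytotoxicity check.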 To be noted: primary human endothelial cells (HUVEC); actives raise or lower the signal. The method, boiled down: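 Endothelial primary cells (human umbilical vein) exposed to compound for 24 h. ELISA detection of Eotaxin-3.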
Assay [3] deals with human Peroxisome Proliferator-activated Receptor alpha (PPARa), PPARA (gene 5465) (UniProt Q07869). Nature of the assay: ATG_PPARa_TRANS: Attagene TRANS-FACTORIAL HepG2 Assay for human Peroxisome Proliferator-activated Receptor alpha (PPARa) (AID 2283001; active = hit-call score of the fitted dose curve at least 0.9, where 1 is the maximum). The method, boiled down:
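Gain-of-signal endpoint: reporter mRNA induction relative to DMSO, detected by fluorescent RT-PCR and capillary electrophoresis. HepG2 cells transiently carried GAL4-UAS-driven reporter units plus NR-Gal4 fusion; exposure lasted 24 h.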

Assay [4] has as its target human Peroxisome Proliferator-activated Receptor delta (PPARd), PPARD (gene 5467) (UniProt Q03181). Nature of the assay: ATG_PPARd_TRANS: Attagene TRANS-FACTORIAL HepG2 Assay for human Peroxisome Proliferator-activated Receptor delta (PPARd) (AID 2283002; active = hit-call score of the fitted dose curve at least 0.9, where 1 is the maximum). The method, boiled down:
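Multiplexed trans-activation format: HepG2 liver cells expressing exogenous NR-Gal4 chimeras and GAL4-UAS reporters were exposed for 24 h. Reporter mRNA was detected by RT-PCR with capillary electrophoresis fluorescence; activity fitted as gain of signal relative to DMSO.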

Read-out in assay [5]: Intercellular Adhesion Molecule 1 (ICAM1), ICAM1 (gene 3383)
Nature of the assay: BSK_3C_ICAM1: BioMAP Diversity Plus: 3C Assay for Intercellular Adhesion Molecule 1 (ICAM1) Biomarker Activity (AID 2283003). The conditions noted are these: primary human endothelial cells (HUVEC); actives raise or lower the signal. The method, boiled down: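 ICAM-1 levels measured by ELISA after HUVEC cultures in the 3C system had been dosed for 24 h. Gain or loss of signal relative to DMSO was fitted in both directions.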

Assay [6] concerns the target human Retinoic Acid Receptor beta (RARb), RARB (gene 5915) (UniProt P10826). Nature of the assay: ATG_RARb_TRANS: Attagene TRANS-FACTORIAL HepG2 Assay for human Retinoic Acid Receptor beta (AID 2283004; active = hit-call score of the fitted dose curve at least 0.9, where 1 is the maximum). The method, boiled down:
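HepG2, transient MRTU transfection, NR–Gal4 chimera, 24 h treatment; RT-PCR plus CE fluorescence detection of reporter mRNA; gain of signal vs DMSO.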

Assay [7] has as its target Retinoic acid receptor alpha (Homo sapiens) (UniProt P10276). Nature of the assay: ATG_RARa_TRANS: Attagene TRANS-FACTORIAL HepG2 Assay for human Retinoic Acid Receptor alpha (RARa) (AID 2283005; active = hit-call score of the fitted dose curve at least 0.9, where 1 is the maximum;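 as to AC50: potency for increased reporter signal meaning RARa activation over DMSO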). The method, boiled down: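 HepG2 cells transiently transfected with multiple reporter units expressing chimeric RARα-GAL4 fusion, with GAL4-UAS-driven reporters. After 24 h compound exposure, reporter mRNA induction quantified by RT-PCR and capillary electrophoresis with fluorescent labeling; gain-of-signal fitted relative to DMSO control.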

Assay [8] can be described thus: BSK_3C_Proliferation: Cell Proliferation Assessment in the BioMAP Diversity Plus: 3C Assay (AID 2283006).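 As to AC50: potency may reflect either rise or fall in cell number versus DMSO.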 To be noted: primary human endothelial cells (HUVEC). The method, boiled down:
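Read-out is total protein by SRB absorbance at 560 nm, taken as a proxy for relative cell number. Primary human umbilical vein endothelium cultured below confluence was dosed for 48 h, TCA-fixed and SRB-stained; curves were fitted bidirectionally versus DMSO.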

Assay [9] deals with Peroxisome proliferator-activated receptor gamma (Homo sapiens) (UniProt P37231). Nature of the assay: ATG_PPARg_TRANS: Attagene TRANS-FACTORIAL HepG2 Assay for human Peroxisome Proliferator-activated Receptor-gamma (PPARg) (AID 2283007; active = hit-call score of the fitted dose curve at least 0.9, where 1 is the maximum). The method, boiled down:
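Human hepatoma HepG2, transient MRTU transfection, 24 h treatment. mRNA reporter signal by RT-PCR plus capillary electrophoresis, fluorescence detection; fitted for increase over DMSO negative control.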

For assay [10], the target named is Nuclear receptor subfamily 1 group I member 2 (Homo sapiens) (UniProt O75469). Nature of the assay: ATG_PXR_TRANS: Attagene TRANS-FACTORIAL HepG2 Assay for human Pregnane X Receptor (PXR) (AID 2283008; active = hit-call score of the fitted dose curve at least 0.9, where 1 is the maximum). The method, boiled down: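 Measures mRNA induction of a GAL4-UAS-driven reporter in human HepG2 cells transiently expressing PXR fused to Gal4, following 24 h treatment. DMSO served as negative control and baseline.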
Nuclear receptor subfamily 1 group I member 2 (Homo sapiens), sequence (O75469 whole entry, looked up, the tested form may be a part): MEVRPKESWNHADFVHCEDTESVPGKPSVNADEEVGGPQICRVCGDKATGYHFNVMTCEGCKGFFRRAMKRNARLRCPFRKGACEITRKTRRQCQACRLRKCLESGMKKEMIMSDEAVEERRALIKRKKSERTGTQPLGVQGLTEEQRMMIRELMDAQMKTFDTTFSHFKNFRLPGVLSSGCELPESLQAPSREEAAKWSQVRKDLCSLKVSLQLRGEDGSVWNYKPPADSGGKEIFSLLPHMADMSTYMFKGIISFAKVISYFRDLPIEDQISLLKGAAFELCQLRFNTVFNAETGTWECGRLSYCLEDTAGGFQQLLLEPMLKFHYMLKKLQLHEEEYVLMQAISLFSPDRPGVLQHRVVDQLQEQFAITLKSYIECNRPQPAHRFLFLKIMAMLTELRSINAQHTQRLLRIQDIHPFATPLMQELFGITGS

Assay [11] deals with human Retinoic Acid Receptor gamma (RARg), RARG (gene 5916) (UniProt P13631). Nature of the assay: ATG_RARg_TRANS: Attagene TRANS-FACTORIAL HepG2 Assay for human Retinoic Acid Receptor gamma (RARg) (AID 2283009; active = hit-call score of the fitted dose curve at least 0.9, where 1 is the maximum). The method, boiled down: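 Transient transfection of HepG2 with multi-reporter constructs, then 24 h chemical treatment. Total RNA isolated, reverse-transcribed, PCR-amplified, fluorescently labelled and resolved by capillary electrophoresis; activity scored as mRNA induction versus DMSO.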
human Retinoic Acid Receptor gamma (RARg), RARG (gene 5916), sequence (P13631 whole entry, looked up): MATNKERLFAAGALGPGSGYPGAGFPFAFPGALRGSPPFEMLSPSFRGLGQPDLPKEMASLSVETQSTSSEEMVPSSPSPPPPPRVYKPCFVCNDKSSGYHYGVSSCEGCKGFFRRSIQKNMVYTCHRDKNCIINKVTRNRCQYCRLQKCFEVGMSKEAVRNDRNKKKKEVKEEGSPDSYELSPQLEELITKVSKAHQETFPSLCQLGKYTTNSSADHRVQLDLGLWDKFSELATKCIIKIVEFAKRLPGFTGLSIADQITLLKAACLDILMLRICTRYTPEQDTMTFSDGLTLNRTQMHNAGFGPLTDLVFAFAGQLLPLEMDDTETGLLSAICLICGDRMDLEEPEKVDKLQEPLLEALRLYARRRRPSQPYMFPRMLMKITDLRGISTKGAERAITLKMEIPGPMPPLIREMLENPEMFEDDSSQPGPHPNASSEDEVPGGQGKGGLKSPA

The target in assay [12] is human RAR-related Orphan Receptor gamma (RORg), RORC (gene 6097) (UniProt P51449). Nature of the assay: ATG_RORg_TRANS: Attagene TRANS-FACTORIAL HepG2 Assay for human RAR-related Orphan Receptor gamma (RORg) (AID 2283011; active = hit-call score of the fitted dose curve at least 0.9, where 1 is the maximum). The method, boiled down:
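Activity is scored as increase in GAL4-UAS reporter mRNA over DMSO, detected by fluorescent RT-PCR and capillary electrophoresis in HepG2 cells transiently expressing a RORg-Gal4 chimera, 24 h after dosing.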

Assay [13] addresses Retinoic acid receptor RXR-alpha (Homo sapiens) (UniProt P19793). Nature of the assay: ATG_RXRa_TRANS: Attagene TRANS-FACTORIAL HepG2 Assay for human Retinoid X Receptor alpha (RXRa) (AID 2283012; active = hit-call score of the fitted dose curve at least 0.9, where 1 is the maximum). The method, boiled down:
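Transient transfection of human HepG2 with multiple GAL4-UAS reporter constructs; 24 h compound exposure; total RNA isolated, reverse-transcribed, PCR-amplified, 6-FAM labelled, HpaI-cut, resolved by capillary electrophoresis. Positive-direction fit versus DMSO.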

The target of assay [14] is human Retinoid X Receptor beta (RXRb), RXRB (gene 6257) (UniProt P28702). Nature of the assay: ATG_RXRb_TRANS: Attagene TRANS-FACTORIAL HepG2 Assay for human Retinoid X Receptor beta (RXRb) (AID 2283013; active = hit-call score of the fitted dose curve at least 0.9, where 1 is the maximum). The method, boiled down:
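Transfect HepG2 with GAL4-UAS multi-reporter constructs (chimeric NR-Gal4, TRANS format); dose compound 24 h; isolate RNA, RT-PCR, FAM primer extension, HpaI digest; quantify by capillary electrophoresis; positive direction vs DMSO.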

Read-out in assay [15]: E-selectin (Homo sapiens) (UniProt P16581)
Nature of the assay: BSK_3C_Eselectin: BioMAP Diversity Plus: 3C Assay for Eselectin Biomarker Activity (AID 2283015).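 As to outcome: cell surface E-selectin protein quantified by ELISA 24 h after dosing.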 The conditions noted are these: primary human endothelial cells (HUVEC); actives raise or lower the signal. The method, boiled down:
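Human vascular endothelium from umbilical vein is exposed to test chemicals for 24 h. E-selectin levels are read by ELISA and compared with DMSO controls.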

Read-out in assay [16]: Interleukin-1 alpha (IL1a), IL1A (gene 3552)
Nature of the assay: BSK_BE3C_IL1a: BioMAP Diversity Plus: BE3C Assay for Interleukin-1 alpha (IL1a) Biomarker Activity (AID 2283016). To be noted: primary human bronchial epithelial cells; actives raise or lower the signal. The method, boiled down: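 BE3C primary human bronchial epithelium; cpd 24 h; IL-1a by ELISA; bidirectional fit vs DMSO; parallel SRB (0.1% SRB, 10% TCA fix, 560 nm) for cytotoxicity.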

Read-out in assay [17]: Monocyte Chemoattractant Protein-1 (MCP1), CCL2 (gene 6347)
Nature of the assay: BSK_3C_MCP1: BioMAP Diversity Plus: 3C Assay for Monocyte Chemoattractant Protein-1 (MCP1) Biomarker Activity (AID 2283017). The conditions noted are these: primary human endothelial cells (HUVEC); actives raise or lower the signal. The method, boiled down: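 Endothelial cells from human umbilical vein are dosed with chemical, cultured 24 h, then assayed for MCP-1 by ELISA; both increases and decreases are modelled against DMSO controls.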

Read-out in assay [18]: Monocyte Chemoattractant Protein-1 (MCP1), CCL2 (gene 6347)
Nature of the assay: BSK_4H_MCP1: BioMAP Diversity Plus: 4H Assay for Monocyte Chemoattractant Protein-1 (MCP1) Biomarker Activity (AID 2283018). The conditions noted are these: primary human endothelial cells (HUVEC); actives raise or lower the signal. The method, boiled down:
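ELISA read-out of MCP-1 from human vascular endothelial primary cells taken at 24 hours after compound exposure. Activity was fitted in both directions relative to DMSO, which served as negative control.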

Read-out in assay [19]: Human Leukocyte Antigen - DR isotype (HLADR), HLA-DRA (gene 3122)
Nature of the assay: BSK_3C_HLADR: BioMAP Diversity Plus: 3C Assay for Human Leukocyte Antigen - DR isotype (HLADR) Biomarker Activity (AID 2283019).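 As to outcome: ELISA of cell-surface HLA-DR on HUVEC 24 h after dosing.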 To be noted: primary human endothelial cells (HUVEC); actives raise or lower the signal. The method, boiled down: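 Endothelial cells from human umbilical vein are treated with test chemical; after 24 h, HLA-DR levels are measured by ELISA. Data are fitted in both directions using DMSO as the baseline.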

Assay [20] has as its target human Thyroid Receptor alpha (THRa1), THRA (gene 7067) (UniProt P10827). Nature of the assay: ATG_THRa1_TRANS: Attagene TRANS-FACTORIAL HepG2 Assay for human Thyroid Receptor alpha (THRa1) (AID 2283014; active = hit-call score of the fitted dose curve at least 0.9, where 1 is the maximum). The method, boiled down:
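First, HepG2 cells receive multiple GAL4-UAS reporter units and the chimeric receptor. They are then dosed for 24 h, after which RNA is reverse-transcribed, amplified, labelled, HpaI-cut and sized by capillary electrophoresis; gain relative to DMSO is scored.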

E-selectin (Homo sapiens), sequence (P16581 whole entry, looked up): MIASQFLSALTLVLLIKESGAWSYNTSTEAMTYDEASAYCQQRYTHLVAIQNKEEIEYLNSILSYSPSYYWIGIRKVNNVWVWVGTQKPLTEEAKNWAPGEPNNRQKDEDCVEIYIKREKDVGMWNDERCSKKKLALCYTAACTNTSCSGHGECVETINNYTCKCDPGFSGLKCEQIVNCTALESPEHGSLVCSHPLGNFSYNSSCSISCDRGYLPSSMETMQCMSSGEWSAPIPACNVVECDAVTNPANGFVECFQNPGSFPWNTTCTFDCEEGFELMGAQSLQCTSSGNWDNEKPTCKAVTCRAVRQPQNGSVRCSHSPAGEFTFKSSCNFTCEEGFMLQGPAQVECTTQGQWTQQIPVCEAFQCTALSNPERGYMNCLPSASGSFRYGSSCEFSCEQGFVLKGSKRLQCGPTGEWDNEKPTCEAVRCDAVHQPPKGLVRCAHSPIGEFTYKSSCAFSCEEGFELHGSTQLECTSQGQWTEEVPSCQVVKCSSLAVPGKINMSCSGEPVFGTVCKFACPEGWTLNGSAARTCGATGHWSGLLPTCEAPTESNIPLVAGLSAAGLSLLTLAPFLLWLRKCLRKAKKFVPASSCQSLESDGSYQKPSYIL
human Thyroid Receptor alpha (THRa1), THRA (gene 7067), sequence (P10827 whole entry, looked up, the tested form may be a part): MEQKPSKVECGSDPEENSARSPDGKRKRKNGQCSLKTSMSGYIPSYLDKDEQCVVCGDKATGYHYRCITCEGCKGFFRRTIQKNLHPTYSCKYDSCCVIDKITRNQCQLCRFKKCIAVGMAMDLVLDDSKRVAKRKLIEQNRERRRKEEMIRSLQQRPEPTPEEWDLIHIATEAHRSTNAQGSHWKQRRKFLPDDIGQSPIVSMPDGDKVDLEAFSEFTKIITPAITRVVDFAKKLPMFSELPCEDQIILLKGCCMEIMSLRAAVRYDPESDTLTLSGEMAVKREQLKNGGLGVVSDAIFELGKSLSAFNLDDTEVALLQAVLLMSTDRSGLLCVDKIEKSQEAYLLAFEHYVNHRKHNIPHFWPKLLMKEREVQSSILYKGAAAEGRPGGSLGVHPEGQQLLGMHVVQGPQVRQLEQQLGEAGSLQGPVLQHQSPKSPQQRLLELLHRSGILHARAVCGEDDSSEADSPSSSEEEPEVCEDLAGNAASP
human RAR-related Orphan Receptor gamma (RORg), RORC (gene 6097), sequence (P51449 whole entry, looked up, the tested form may be a part): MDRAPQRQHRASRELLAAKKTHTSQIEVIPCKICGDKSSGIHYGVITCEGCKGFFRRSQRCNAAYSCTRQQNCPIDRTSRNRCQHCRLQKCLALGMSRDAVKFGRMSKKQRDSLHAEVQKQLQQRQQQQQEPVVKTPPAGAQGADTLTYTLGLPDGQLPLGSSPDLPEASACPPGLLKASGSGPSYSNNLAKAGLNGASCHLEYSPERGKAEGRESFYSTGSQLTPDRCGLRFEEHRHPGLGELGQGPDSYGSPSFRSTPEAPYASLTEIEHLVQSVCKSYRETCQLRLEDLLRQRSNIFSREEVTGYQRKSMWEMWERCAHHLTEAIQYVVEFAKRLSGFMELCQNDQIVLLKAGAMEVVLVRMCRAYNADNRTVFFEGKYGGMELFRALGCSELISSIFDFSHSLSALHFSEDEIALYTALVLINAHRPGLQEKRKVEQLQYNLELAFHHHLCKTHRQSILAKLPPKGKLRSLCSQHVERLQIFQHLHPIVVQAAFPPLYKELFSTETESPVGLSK
Peroxisome proliferator-activated receptor gamma (Homo sapiens), sequence (P37231 whole entry, looked up): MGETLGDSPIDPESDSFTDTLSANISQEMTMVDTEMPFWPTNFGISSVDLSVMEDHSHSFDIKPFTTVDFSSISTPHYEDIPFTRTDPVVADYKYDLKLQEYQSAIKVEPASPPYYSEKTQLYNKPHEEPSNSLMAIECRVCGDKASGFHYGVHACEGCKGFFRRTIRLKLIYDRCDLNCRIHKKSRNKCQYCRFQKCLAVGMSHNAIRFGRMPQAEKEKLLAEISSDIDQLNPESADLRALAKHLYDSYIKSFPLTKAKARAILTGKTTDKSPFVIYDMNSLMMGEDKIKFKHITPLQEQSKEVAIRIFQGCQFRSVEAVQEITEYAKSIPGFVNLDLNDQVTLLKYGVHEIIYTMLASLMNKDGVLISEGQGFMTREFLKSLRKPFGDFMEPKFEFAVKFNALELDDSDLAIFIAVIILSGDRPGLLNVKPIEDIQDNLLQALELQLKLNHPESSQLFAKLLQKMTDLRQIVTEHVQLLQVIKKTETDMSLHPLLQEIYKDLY
human Retinoid X Receptor beta (RXRb), RXRB (gene 6257), sequence (P28702 whole entry, looked up, the tested form may be a part): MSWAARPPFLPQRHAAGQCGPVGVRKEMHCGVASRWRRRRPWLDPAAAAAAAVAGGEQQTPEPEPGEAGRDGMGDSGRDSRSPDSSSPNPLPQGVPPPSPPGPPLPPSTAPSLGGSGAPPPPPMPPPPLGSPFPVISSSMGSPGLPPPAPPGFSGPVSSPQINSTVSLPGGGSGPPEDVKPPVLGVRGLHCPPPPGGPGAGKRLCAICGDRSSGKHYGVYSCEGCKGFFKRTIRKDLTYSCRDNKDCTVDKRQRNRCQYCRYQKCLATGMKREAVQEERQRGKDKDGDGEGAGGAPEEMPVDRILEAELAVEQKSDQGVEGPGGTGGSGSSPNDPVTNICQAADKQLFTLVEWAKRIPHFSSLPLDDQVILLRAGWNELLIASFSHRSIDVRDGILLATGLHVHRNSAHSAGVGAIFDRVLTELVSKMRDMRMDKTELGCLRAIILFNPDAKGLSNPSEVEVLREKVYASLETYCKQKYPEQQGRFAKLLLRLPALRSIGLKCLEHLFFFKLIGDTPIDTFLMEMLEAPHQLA
Retinoic acid receptor RXR-alpha (Homo sapiens), sequence (P19793 whole entry, looked up, the tested form may be a part): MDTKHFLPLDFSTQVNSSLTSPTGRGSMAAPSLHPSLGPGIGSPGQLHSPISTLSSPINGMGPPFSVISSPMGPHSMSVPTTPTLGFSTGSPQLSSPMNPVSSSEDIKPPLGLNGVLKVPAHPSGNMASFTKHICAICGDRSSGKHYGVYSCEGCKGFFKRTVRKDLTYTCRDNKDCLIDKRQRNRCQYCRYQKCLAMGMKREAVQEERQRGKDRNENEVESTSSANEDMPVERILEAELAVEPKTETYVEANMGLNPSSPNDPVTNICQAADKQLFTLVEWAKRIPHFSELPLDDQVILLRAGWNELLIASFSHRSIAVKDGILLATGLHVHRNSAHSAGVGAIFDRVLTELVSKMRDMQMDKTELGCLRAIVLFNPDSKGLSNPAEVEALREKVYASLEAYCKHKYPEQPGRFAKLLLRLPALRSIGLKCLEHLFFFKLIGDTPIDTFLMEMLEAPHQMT
human Retinoic Acid Receptor beta (RARb), RARB (gene 5915), sequence (P10826 whole entry, looked up, the tested form may be a part): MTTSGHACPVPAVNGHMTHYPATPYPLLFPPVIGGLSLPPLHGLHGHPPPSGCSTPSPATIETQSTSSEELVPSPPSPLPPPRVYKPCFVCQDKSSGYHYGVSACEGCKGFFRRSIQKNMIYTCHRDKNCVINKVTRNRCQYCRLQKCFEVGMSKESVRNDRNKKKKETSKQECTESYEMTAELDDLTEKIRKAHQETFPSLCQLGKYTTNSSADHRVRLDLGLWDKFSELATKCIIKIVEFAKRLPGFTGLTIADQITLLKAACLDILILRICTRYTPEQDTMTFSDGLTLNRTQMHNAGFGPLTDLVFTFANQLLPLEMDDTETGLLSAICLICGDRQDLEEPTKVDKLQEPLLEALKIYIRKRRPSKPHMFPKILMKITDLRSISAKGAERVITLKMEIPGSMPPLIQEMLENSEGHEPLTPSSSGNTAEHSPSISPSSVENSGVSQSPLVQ
human Peroxisome Proliferator-activated Receptor delta (PPARd), PPARD (gene 5467), sequence (Q03181 whole entry, looked up, the tested form may be a part): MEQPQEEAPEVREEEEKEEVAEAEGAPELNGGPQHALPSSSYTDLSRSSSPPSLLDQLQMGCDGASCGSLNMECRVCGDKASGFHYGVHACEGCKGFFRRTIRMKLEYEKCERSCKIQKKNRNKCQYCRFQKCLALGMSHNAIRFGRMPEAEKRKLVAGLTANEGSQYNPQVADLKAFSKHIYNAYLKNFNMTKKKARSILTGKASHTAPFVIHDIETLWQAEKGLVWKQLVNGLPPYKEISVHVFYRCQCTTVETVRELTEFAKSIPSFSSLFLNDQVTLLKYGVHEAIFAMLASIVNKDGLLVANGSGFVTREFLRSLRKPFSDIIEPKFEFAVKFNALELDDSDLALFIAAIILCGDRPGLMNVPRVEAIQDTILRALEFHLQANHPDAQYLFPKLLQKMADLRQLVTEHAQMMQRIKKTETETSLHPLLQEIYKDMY

Turning to `CC(C1CC1)C(O)(Cn1cncn1)c1ccc(Cl)cc1` (stereo not drawn), the outcome in assay [1], in [2], in [3], in assay [4], in assay [5] and in assay [6] was inactive. In addition, the call in assay [7], in [8], in assay [9], in assay [10], in assay [11] and in assay [12] was inactive. The compound was called inactive in assay [13], in assay [14], in [15], in assay [16], in assay [17] and in [18]. Also, the outcome in assay [19] was inactive.

`O=[N+]([O-])c1cc(C(F)(F)F)c(Cl)c([N+](=O)[O-])c1Nc1ncc(C(F)(F)F)cc1Cl`: the AC50 is 1.46 µM (active) and 2.82 µM (active) in assay [1]; 1.39 µM (active) and 3.07 µM (active) in assay [2]; 3.09 µM (active) and 3.8 µM (active) in assay [5]; 589 nM (active) and 1.47 µM (active) in [8]; 0.651 µM (active) in [9]; 2.86 µM (active) in assay [10]. Moreover, the AC50 in assay [15] is 1.47 µM (active) and 3.24 µM (active); in assay [17] it was 3.5 µM (active) and 4.23 µM (active); in [18] it was 738 nM (active) and 3.46 µM (active); in [19] it was 919 nM (active) and 1.74 µM (active). Moreover, the call in assay [4], in [6], in assay [7], in assay [9], in assay [10] and in assay [11] was inactive. Also, the outcome in [12], in [13], in assay [14] and in assay [20] was inactive.

Consider `CCOP(=O)(OCC)Oc1cc(C)nc(C(C)C)n1`, for which the result in assay [1], in [2], in [4], in assay [5], in [8] and in assay [9] was inactive. In addition, the compound was called inactive in [12], in assay [15], in [17] and in assay [18]. Besides, the AC50 in assay [19] is 20 µM (active).

As to `FC(F)C(F)(F)OCC(Cn1cncn1)c1ccc(Cl)cc1Cl` (stereo not drawn), the result in [1], in [4], in assay [6], in assay [9], in [10] and in [11] was inactive. Moreover, the call in [13], in assay [20], in assay [15] and in assay [17] was inactive. Besides, the AC50 was 28.4 µM (active) in [2]; 13.2 µM (active) in assay [7]; 20 µM (active) in assay [8]; 23.2 µM (active) in assay [18]; 26.9 µM (active) in [19].

Take `CN1COCN(Cc2cnc(Cl)s2)C1=N[N+](=O)[O-]`: the outcome in [1], in [2], in assay [3], in assay [6], in [8] and in assay [9] was inactive. Besides, the result in assay [11], in assay [12], in [13], in [14], in assay [20] and in [15] was inactive. Moreover, the outcome in [17], in [18] and in assay [19] was inactive.

As for `Nc1nc(N)nc(NC2CC2)n1`, the result in [1], in assay [2], in assay [4], in assay [5], in assay [6] and in [7] was inactive. For the same compound, the result in assay [8], in assay [10], in assay [11], in assay [13], in [14] and in [15] was inactive. The outcome in assay [16], in [17], in assay [18] and in [19] was inactive.

In the case of `COP(=O)(OC)OC(Br)C(Cl)(Cl)Br` (stereo not drawn), the concentration at half-maximal activity (AC50) was 29.7 µM (active) in assay [1]; 33.2 µM (active) in assay [2]; 16 µM (active) in assay [8]; 30.1 µM (active) in assay [15]; 29.8 µM (active) in assay [16]; 35.6 µM (active) in [17]. The AC50 is 30.1 µM (active) in assay [18] and 14.9 µM (active) in assay [19]. In addition, the call in assay [4], in assay [7], in assay [9] and in assay [11] was inactive.

The term AC50 denotes the concentration giving half of the maximal activity seen.
